Rows were chosen to be rich in hits. Some 4.7% of all compounds tested hit in one or more screens of this group.
PfHsp90 set2: growth inhibition of PfHsp90-expressing yeast, primary screen, antimalarial PfHsp90 inhibitor project, S. cerevisiae, BacTiter-Glo luminescence, single point, set 2. BacTiter-Glo ATP, 48 h; yeast lacking PDR1 and PDR3 efflux regulators. hit rate 0.32% among 310,000. inhibition, % at 9.4 µM. AID 504621, 2011;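 active = every replicate shows inhibition above about 80%, whatever the replicate mean, limit read from the data; inconclusive = mean inhibition reaches the set limit but some replicate falls short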;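 note: 0% = DMSO neutral controls and 100% = 20 µM radicicol positive controls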
EBI2 block: EBI2 receptor antagonists, beta-arrestin recruitment, primary screen, cell-based, luminescence, 7a,25-OHC stimulation, uHTS. G-protein coupled receptor 183 (Homo sapiens), P32249. 7a,25-OHC stimulated. inhibition, % at 5 µM. hit rate 0.81% among 360,000; in the data active = inhibition above about 38%;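 note: enzyme fragment complementation signal reports receptor beta-arrestin coupling in cells; 0% = agonist plus DMSO wells and 100% = wells without agonist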
Target sequence (P32249 whole entry, looked up, the tested form may be a part): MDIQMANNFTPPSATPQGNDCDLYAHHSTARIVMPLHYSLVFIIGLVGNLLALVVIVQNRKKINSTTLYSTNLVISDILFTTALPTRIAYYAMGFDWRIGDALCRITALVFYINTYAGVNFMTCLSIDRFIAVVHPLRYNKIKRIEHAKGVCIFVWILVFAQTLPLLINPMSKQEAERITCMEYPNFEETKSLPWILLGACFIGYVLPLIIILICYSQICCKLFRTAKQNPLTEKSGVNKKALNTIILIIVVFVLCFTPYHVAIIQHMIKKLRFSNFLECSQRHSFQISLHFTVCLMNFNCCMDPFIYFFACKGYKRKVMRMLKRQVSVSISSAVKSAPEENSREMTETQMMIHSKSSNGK
TIM10 inh: growth inhibitors of isogenic TIM10 control yeast, primary screen, counter-screen for tim10-1 yeast inhibitor project, luminescence, uHTS | inhibition, % at 10 µM | S. cerevisiae TIM10 strain growth, BacTiter-Glo luminescence, 24 h | hit rate 1.4% among 330,000;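 active = inhibition of 40% or more at the single tested concentration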;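 note: wild-type TIM10 isogenic control strain grown at permissive 25 °C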
tim23-1 inh: growth inhibitors of tim23-1 mutant yeast, primary screen, luminescence, uHTS. S. cerevisiae tim23-1 growth, BacTiter-Glo luminescence, 24 h. hit rate 1.3% among 330,000. AID 463212, 2010. inhibition, % at 20 µM;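 active = growth inhibition of the mutant yeast at or above 50%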;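 note: temperature-sensitive mutant grown at 25 °C; plate controls were DMSO-treated mutant yeast for no effect and medium wells lacking yeast for full effect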
SKKanGAS inh: S. pyogenes SKKanGAS growth inhibitors in kanamycin, primary screen, streptokinase expression inhibitor project, SKKanGAS strain, BacTiter-Glo luminescence. hit rate 1.3% among 300,000. AID 1662, 2009. 6 h. inhibition, % at 7.5 µM;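 active = mean replicate score, as percent of positive control median, at least 50; inconclusive = mean below 50 but one replicate at or above 50; inactive = mean and every replicate below 50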;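 note: strain carries kanamycin resistance gene driven by streptokinase promoter and grows in 40 µg/ml kanamycin; loss of luminescence reflects streptokinase promoter inhibition or plain growth inhibition; 0% = median of DMSO wells and 100% = positive control at its reference dose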
tim10-1 inh: growth inhibitors of tim10-1 mutant yeast, primary screen, luminescence, uHTS | S. cerevisiae tim10-1 ts strain growth, BacTiter-Glo, 24 h | inhibition, % at 20 µM | hit rate 2.2% among 330,000;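 active = inhibition of at least 40%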;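 note: mutant grown at 25 °C; 0% = DMSO wells with yeast and 100% = wells holding no yeast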
tim23-1 conf: tim23-1 mutant yeast growth inhibitors, confirmation, luminescence, single concentration; S. cerevisiae tim23-1 growth, BacTiter-Glo luminescence, 24 h; inhibition, % at 20 µM; hit rate 83% among 4,400; AID 463218, 2010; shares compounds with tim23-1 inh;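 active = inhibition above about 39% in either of two replicate wells at 20 µM, limit read from the data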;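 note: temperature-sensitive tim23-1 mutant grown at 25 °C; 0% = DMSO wells with yeast and 100% = medium wells without yeast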
* hit, by the source's call; u = inconclusive; x = not tested or not shown.

SMILES	PfHsp90 set2	EBI2 block	TIM10 inh	tim23-1 inh	SKKanGAS inh	tim10-1 inh	tim23-1 conf
COc1ccc2c(c1)OC[C@H]1[C@H]2N2C(=O)c3cc(C)ccc3NC(=O)[C@@]2(C)[C@H]1c1ccccc1	104*	-6	-5	51*	x	8	58*
Cc1cc(C)cc(NC(=O)CCc2c(C)nn(-c3ccc(N4CCOCC4)nn3)c2C)c1	-1	1	-1	12	1	26	x
Oc1ccc(Oc2ccc(Oc3ccc(O)cc3)cc2)cc1	-91	11	-16	59*	67*	-10	51*
CC(C)CN=Cc1c(O)c([N+](=O)[O-])cc2oc3c(c12)CCCC3	-12	-8	40	66*	-8	37	1
Cc1ccc(-c2nc(Nc3cccc(O)c3)c3ccccc3n2)cc1	26	-33	22	83*	20	16	-21
O=C(Cc1ccccc1)c1c[nH]c(C(=O)NCCCN2CCOCC2)c1	-30	3	-13	-8	-5	5	x
Brc1ccc(-n2cnc(-c3ccccc3)c2)cc1	-5	39	35	55*	-5	10	51*
Oc1ccc(Cl)cc1CNc1cnc2ccccc2c1	-22	5	26	62*	27	-2	64*
Cc1ccc(S(=O)(=O)N2C[C@H]3C(=O)C[C@@H](c4ccccc4F)N(S(=O)(=O)c4ccc(C)cc4)[C@H]3C[C@H]2c2ccccc2)cc1	x	15	x	x	x	x	x
S=C(NCCSCc1c(Cl)cccc1Cl)Nc1ccccc1	x	8	40	50*	x	35	51*
COc1ccc(CNC(=O)COC(=O)CCn2c(C)csc2=O)cc1OC	x	-2	-3	15	-23	-9	x
CCCCNc1c(-c2ccc(OC)c(SC(C)CC)c2)nc2ccc(C)cn12 (stereo not drawn)	-7	-71	3	54*	x	4	41*
O=C(COCc1ccccc1)N[C@@H]1c2ccccc2CC[C@H]1OCc1ccccc1	15	1	17	52*	x	25	38
COc1ccc(C(=O)NCC(C)C)c(OC)c1	-8	-1	5	72*	4	-3	7
N#C/C(=C\c1ccc(Cl)cc1)C(=O)Nc1cccnc1	27	-1	9	65*	4	20	68*
COc1ccccc1C(=O)Nc1cccc(Oc2c(F)c(F)c(F)c(F)c2F)c1	-33	18	9	21	-4	-21	x
Cc1cccc(C(=O)Oc2cccc3c(O)cccc23)c1	-14	-6	21	69*	9	0	51*
Oc1ccc(Cl)cc1CNCc1ccc(F)c(F)c1	-28	2	12	53*	x	6	37
N/C(=N\OC(=O)COc1ccc(Br)cc1)c1cccc([N+](=O)[O-])c1	-3	-18	-12	6	1	1	x
CN(C)c1c2ccccc2nc2c(F)c(F)c(F)c(F)c12	28	-4	19	64*	2	18	67*
COc1ccc(CN(C)C[C@@H]2OCc3cnnn3CCCC(=O)N([C@H](C)CO)C[C@H]2C)cc1	x	-4	x	x	x	x	x
CC(C)Oc1ccc(CNC(=S)Nc2ccccc2)cc1Cl	-11	0	11	35	-6	37	x
CC1CCCCN1S(=O)(=O)c1ccc(C(=O)Nc2nnc(C3=COCCO3)o2)cc1 (stereo not drawn)	-26	15	-4	-9	16	-7	x
COc1ccc(-c2coc3cc(OC(C)=O)c(OC)cc3c2=O)cc1	-11	2	19	53*	x	4	28
O=C(OCC#Cc1c(COC(=O)c2ccccc2)nnn1Cc1ccccc1)c1ccccc1	-11	-1	-1	6	4	-22	x
SMILES	PfHsp90 set2	EBI2 block	TIM10 inh	tim23-1 inh	SKKanGAS inh	tim10-1 inh	tim23-1 conf
COc1cc2c(c(OC)c1OC)C(c1ccccc1C)CC(=O)O2 (stereo not drawn)	5	2	5	55*	x	3	21
OCC(O)/C=N/Nc1nc(N2CCCCC2)nc(N2CCCCC2)n1 (stereo not drawn)	16	-7	21	34	-12	36	x
O=S(=O)(c1ccccc1)c1nc(-c2ccc(F)cc2)oc1N1CCOCC1	0	11	5	18	-3	-1	x
Cc1nc2cc(-c3ccccc3)sc2c(=O)n1N	56	-5	33	51*	63*	36	53*
Cc1cccc(C)c1NC(=O)C(c1ccccc1)N1CCC(c2ccccc2)CC1 (stereo not drawn)	x	16	x	x	x	x	x
O=C(NCCCN1CCOCC1)C(c1ccccc1)c1ccccc1	5	-1	3	5	1	5	x
CC(=O)c1c(O)c2ccccc2n(Cc2ccccc2)c1=O	-1	3	11	56*	1	28	36
CC(=O)N1c2ccc(S(=O)(=O)N3CCC(C(=O)NCc4ccc(C)cc4)CC3)cc2CC1C (stereo not drawn)	-51	38	2	-11	-11	4	x
O=C(CN(C(=O)CNC(=O)c1ccco1)c1ccc(Cl)c(Cl)c1)NC1CCCCC1	-17	4	-9	-1	-2	18	x
Cc1ccc(S(=O)(=O)N2[C@@H](c3ccc(C(C)(C)C)cc3)C(C(=O)O)=CC[C@H]2c2ccc(Cl)c(Cl)c2)cc1	-25	-2	33	63*	x	-20	-29
COc1ccccc1C(=O)Nc1nc2ccccc2s1	29	6	35	58*	48	35	48*
CCOC(=O)C1CCN(C(=O)COC(=O)COc2ccc(Cl)cc2)CC1	-7	1	4	9	-1	-11	x
N#Cc1ccc(C(=O)NC(=S)NC2CCCCC2)cc1	1	7	32	65*	x	10	41*
CCC(=O)N(C)/C=C1\Sc2ccccc2C1=O	23	-2	-15	53*	3	-25	5
Cc1cc(C)cc(NC(=S)NC(=O)C2CC2)c1	4	7	30	54*	-2	36	34
CN(C(=O)COC(=O)c1cc2ccccc2cc1O)C1CCCCC1	3	11	30	55*	x	19	49*
CN(C)c1ccc(C=C2SC(=S)NC2=O)cc1	-26	3	x	x	x	x	x
CCOC(=O)c1ccc2ncc(C(=O)OCC)c(Nc3ccc(N4CCOCC4)cc3)c2c1	2	19	37	37	10	21	x

High-throughput results deposited in PubChem by several laboratories.
